Results: PubChem BioAssay AID2284359 (EPA ToxCast)
Results filed as inconclusive are left out. Calls of active or inactive are those of the source. Rule for the calls: active = hit-call score of the fitted dose curve at least 0.9, where 1 is the maximum; inconclusive = response in the unintended direction; inactive = score below 0.9.

Experiment: ATG_M_06_EcoTox2: Attagene TRANS-FACTORIAL EcoTox-2 HepG2 Assay for M06 Transcription Factor (Internal Marker)
Method: ATG_EcoTox2 is a cell-based, multiplexed assay created by modifying the existing Attagene TRANS-FACTORIAL system to include a panel of nuclear receptors from some or all the following species: human (Homo sapiens), african clawed frog (Xenopus laevis), rainbow trout (Oncorhynchus mykiss), japanese medaka (Oryzias latipes), and zebrafish (Danio rerio). The ECOTOX2-FACTORIAL format uses HepG2, a human liver cell line, with measurements taken at 24 hours after chemical dosing in a 24-well plate. ATG_M_06_EcoTox2 is one of 29 assay components calculated in the ATG_EcoTox2 assay. It is designed to make measurements of mRNA induction, a form of inducible reporter, as detected with fluorescence intensity signals by Reverse transcription polymerase chain reaction (RT-PCR) and Capillary electrophoresis technology.The assay endpoint ATG_M_06_EcoTox2 was analyzed in the positive analysis fitting direction relative to DMSO as the negative control and baseline of activity. Using a type of inducible reporter, measures of mRNA for gain-of-signal activity can be used to understand the background control at the transcription factor-level as they relate to the gene. Furthermore, this assay endpoint can be referred to as a secondary readout, because this assay has produced multiple assay endpoints where this one serves a background control function. To generalize the intended target to other relatable targets, this assay endpoint is annotated to the background measurement intended target family, where the subfamily is internal marker.
Human liver HepG2 cells are transiently transfected with multiple reporter transcription units (MRTUs) in 6-well plates using FuGene 6 reagent (Roche; 3 ml FuGene/1 mg DNA). The MRTU constructs are regulated by a cis-regulating element (promoter). Each RTU expresses a GAL4-UAS that regulates the transcription of a nearby target reporter gene sequence. A major difference between the CIS and TRANS system is that in CIS activities of endogenous TFs are measured, whereas the TRANS assay evaluates changes in activities of exogenous, chimeric NR-Gal4 proteins. […] At the end of 24 hour incubation, total RNA was isolated using TriZol reagent (Invitrogen). The isolated RNA is then reverse-transcribed using oligo(dT) primer and Mo-MLV reverse transcriptase (Invitrogen) with DNAse I (Ambion) treatment for 30 min. The one-tenth of the produced cDNA was amplified by PCR using Taq DNA polymerase (Invitrogen) and two reporter sequence-specific primers. […] The fragments were purified using Qiaquick PCR columns (Qiagen), analyzed on an ABI 3130xL genetic analyzer (Applied Biosystems) with peak positions identified by using a set of X-rhodamine (ROX)-labeled MapMarker1000 molecular weight standards (BioVentures). […]

Row | Compound | outcome
1 | O=P(Oc1ccccc1)(Oc1ccccc1)Oc1ccccc1 | inactive
2 | O=C(O)C(F)(F)C(F)(F)C(F)(F)C(F)(F)C(F)(F)C(F)(F)C(F)(F)F | inactive
3 | CCCCOCN(C(=O)CCl)c1c(CC)cccc1CC | inactive
4 | O=S(=O)(O)C(F)(F)C(F)(F)C(F)(F)C(F)(F)C(F)(F)C(F)(F)F | inactive
